# FBW7 act: human FBW7 E3 ligase activation, primary screen; AlphaScreen FBW7–phospho-cyclin E peptide binding, activator screen; normalized activity (activation), % at 26.1 µM; 650,000 compounds, 0.13% hits; AID 1259310; in the data active means normalized activity above about 1.9%;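 further: purified mutant Fbw7 with reduced substrate affinity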
# Target sequence (Q969H0 whole entry, looked up): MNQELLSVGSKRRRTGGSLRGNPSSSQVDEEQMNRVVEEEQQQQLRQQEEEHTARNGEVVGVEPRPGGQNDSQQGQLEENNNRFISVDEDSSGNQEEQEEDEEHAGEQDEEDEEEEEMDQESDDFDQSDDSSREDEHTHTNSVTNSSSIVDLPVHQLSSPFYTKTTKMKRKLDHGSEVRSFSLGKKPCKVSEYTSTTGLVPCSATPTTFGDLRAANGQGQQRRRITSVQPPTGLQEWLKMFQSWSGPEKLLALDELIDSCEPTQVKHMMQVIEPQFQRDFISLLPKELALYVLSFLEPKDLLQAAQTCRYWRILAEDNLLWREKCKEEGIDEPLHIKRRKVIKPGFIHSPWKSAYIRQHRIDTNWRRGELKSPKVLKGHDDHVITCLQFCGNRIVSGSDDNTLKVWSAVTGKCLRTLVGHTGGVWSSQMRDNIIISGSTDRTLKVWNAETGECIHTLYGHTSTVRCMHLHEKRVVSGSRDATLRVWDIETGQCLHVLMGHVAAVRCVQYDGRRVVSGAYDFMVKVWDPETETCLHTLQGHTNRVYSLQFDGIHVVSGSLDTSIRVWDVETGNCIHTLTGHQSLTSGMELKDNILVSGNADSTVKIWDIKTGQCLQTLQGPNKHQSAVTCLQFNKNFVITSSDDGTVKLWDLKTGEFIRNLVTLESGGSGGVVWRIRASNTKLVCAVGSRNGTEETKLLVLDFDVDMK
# MITF inh: blocks human microphthalmia-associated transcription factor; AlphaScreen MITF homodimerization, bead proximity signal; inhibition, % at 2.6 µM; 650,000 compounds, 0.91% hits; in the data active means inhibition above about 50%;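 further: 0% = vehicle wells with protein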
# TEAD-YAP block: TEAD-YAP interaction inhibition | 640,000 compounds, 1.4% hits | HEK-TIYL cells, TEAD-Gal4/YAP UAS-luciferase luminescence | inhibition, % at 9.12 µM; in the data active means inhibition above about 32%;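 further: 0% = median of test compound wells and 100% = reference inhibitor wells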
# GPR151 activ: activates the human receptor GPR151 | PathHunter beta-arrestin GPR151 cells, luminescence | activation, % at 11.2 µM | 650,000 compounds, 1% hits | AID 1508602; in the data active means activation above about 4.9%;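 further: 0% = median of compound wells and 100% = cells with positive control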
# GPR151 confirm: human GPR151 activation, confirmation screen; shares compounds with GPR151 activ; GPR151 PathHunter beta-arrestin cells, luminescence, 90 min; % of EA-reagent control over plate median; activation, % at 11.2 µM; 6,700 tested, under 10 active; AID 1508609;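 active means mean percent activation across replicates above the confirmation screen cutoff of 4.91%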
# GPR119 ag: counter-screen for GPR151 activators: effect on human GPR119. shares compounds with GPR151 activ. GPR119 PathHunter beta-arrestin cells, luminescence, 90 min; 0 = compound-well median, 100 = enzyme-acceptor control. activation, % at 11.2 µM. 6,700 compounds, 0.3% hits;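 active means mean percent activation in the counterscreen above 29.09%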;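 further: counterscreen on off-target GPR119 to flag nonselective hits from the GPR151 activator screen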
# Active calls of the source: *; / = not tested or not shown; ! = not confirmed by another sample. Rows were chosen to be rich in hits. Some 3.5% of all compounds tested hit in one or more screens of this group.
SMILES,FBW7 act,MITF inh,TEAD-YAP block,GPR151 activ,GPR151 confirm,GPR119 ag
COCCNC(=O)Cn1cc(/C=C(\C#N)C(=O)Nc2ccc(OC)cc2)c2ccccc21,-0.1,-3.8,-5.6,2.8,/,/
COc1ccccc1N=c1oc2ccccc2cc1C(=O)NC(C)=O,0.6,-0.4,-38.1,-0.4,/,/
O=C(O)CSc1nnc(-c2ccc3c(c2)OCO3)o1,0.8,18.3,-4.3,-1.3,/,/
Cc1ccc(-n2cc(-c3ccc(C(=O)N4CCCC4)cn3)cn2)cc1,0.8,6.3,5.2,-0.3,/,/
COc1ccc(NC(=O)c2ccoc2C)c(OC)c1,0.0,16.6,-12.0,6.1*,-0.3,-11.6
CN1CCN(C(=O)c2ccc(-c3nc4ccc(C(=O)NCCOc5ccccc5)cc4s3)cc2)CC1,0.1,-8.1,-24.2,5.3*,1.9,2.6
COc1cccc(NC(=O)c2ccc(NC(=O)c3cccc(C)c3)cc2)c1,-0.1,-0.6,-4.2,1.2,/,/
COc1ccc(CCNC(=O)C(=O)NCCC(C)C)cc1OC,0.1,15.7,0.2,-0.7,/,/
O=C(O)CN1CCOCCOCCN(CC(=O)O)CCOCCOCC1,-0.1,3.0,3.3,5.9*,0.5,-3.1
CSc1ccc(CN(CCO)Cc2ccccc2)cc1,0.8,34.8,12.7,1.6,/,/
CCOC(=O)C1CCCN(CCC(C)c2ccccc2)C1 (configuration not stated),-0.1,33.8,0.7,8.1*,-0.1,-4.8
COc1ccc(CCNc2cc(C)nc(NC3CCC(O)CC3)n2)cc1 (configuration not stated),-0.2,0.5,18.4,6.8*,-1.1,-8.9
CCN(CC)c1cc(NCCO)c([N+](=O)[O-])c2nonc12,0.1,15.7,5.5,5.9*,-0.8,-11.6
C=CCOc1ccccc1CN1CCc2nnc(CNC(=O)C3CCCN(C)C3)n2CC1 (configuration not stated),0.2,10.2,1.5,-1.1,/,/
O=C1N[C@@H](CO)C(=O)N2CCN(C(=O)OCc3ccccc3)C[C@H]12,0.1,0.2,0.9,0.0,/,/
COc1cc(/C=C2/C(=N)N3C(c4ccccc4)=CSC3=NC2=O)ccc1OCc1ccccc1C,-0.2,-9.0,-31.7,0.2,/,/
COc1cc(-c2nc(C(N)=O)c3[nH]c(=O)n(-c4ccc(C)cc4)c3n2)cc(OC)c1OC,-0.1,-11.3,6.3,0.5,/,/
COc1cccc(C2C(C#N)=C(N)Oc3cc(N)ccc32)c1OC (configuration not stated),0.1,16.5,2.4,0.6,/,/
Cc1ccc(C)c(OCCOCCNC(C)(C)C)c1,0.1,33.3,1.7,0.2,/,/
CCOC(=O)c1cnn(-c2ccccc2Cl)c1CNCc1ccccn1,-0.1,30.1,8.6,-1.4,/,/
CN1C(C(=O)c2ccccc2)=C(N2CCCCC2)c2ccccc2S1(=O)=O,-0.2,-0.7,3.8,8.1*,0.4,8.2
CC1CCCCN1C(=O)Cn1c(=O)n(-c2ccc(F)cc2)c(=O)c2sccc21 (configuration not stated),0.0,-2.4,8.2,5.2*,0.1,-4.9
Cc1nc(NC(=O)/C=C/c2ccccc2)sc1C(=O)Nc1cccnc1,-0.1,-7.3,12.3,9.1*,-0.5,-5.3
COc1ccc(C(=O)Oc2coc(CSc3nnc(NC(C)=O)s3)cc2=O)cc1,-0.2,-8.0,-3.1,13.1*,0.6,6.1
CCOc1ccc(/C=C2/C(=O)NC(=O)N(c3cc(OC)ccc3OC)C2=O)cc1,0.2,22.2,0.2,0.6,/,/
SMILES,FBW7 act,MITF inh,TEAD-YAP block,GPR151 activ,GPR151 confirm,GPR119 ag
CC1(C)CC(NC(=O)COc2ccccc2)CC(C)(CNC(=O)COc2ccccc2)C1 (configuration not stated),0.1,8.9,6.1,5.4*,-0.1,1.8
O=C(c1cccc([N+](=O)[O-])c1)N1CCCc2ccccc21,-0.1,-1.2,-4.2,5.0*,0.8,-0.6
Cc1ccc(C(c2nnnn2CCc2ccccc2)N2CCOCC2)cc1 (configuration not stated),0.0,-18.5,5.2,6.8*,0.6,-1.2
O=C(NCc1nnc(SCc2ccccc2Cl)o1)c1ccccc1,0.1,-6.5,-6.2,-0.7,/,/
COCc1cc(C)nc(SCC(=O)Oc2ccccc2)c1C#N,0.2,-9.1,0.8,-1.4,/,/
COc1cccc(/C=N/NC(=O)/C(=C\c2cccs2)NC(=O)c2ccccc2)c1O,-0.2,-66.0,15.5,6.2*,-0.3,-12.3
CCOc1ccc(-c2nc(NC(C)=O)c3c(=O)oc4c(OC)cccc4c3n2)cc1,-0.2,-0.2,7.7,9.2*,0.7,11.9
CCOc1ccc(C(=O)N2CCN(c3ccc(Nc4ccncc4)nn3)CC2)cc1,0.3,15.4,12.3,1.3,/,/
O=C(CCC(=O)Nc1ccccc1Cl)NNC(=O)c1ccccc1[N+](=O)[O-],-0.2,-0.1,-2.6,7.5*,-0.2,-2.8
COc1ccc(/C=C2\N=C(c3ccccc3I)OC2=O)cc1OC,0.1,8.2,8.6,0.9,/,/
CCOc1ccc(CN2CCC(C(=O)NCC3CCCO3)CC2)cc1 (configuration not stated),0.0,35.5,-3.2,-0.1,/,/
Cc1ccc2oc(-c3ccc(Cl)c(NC(=O)Cc4ccccc4)c3)nc2c1,0.3,5.1,3.8,-1.5,/,/
Cc1ccc(N(CC(=O)NCCC(C)C)C(=O)CCC(=O)Nc2ccccn2)cc1,-0.1,6.0,-1.2,6.3*,1.2,-0.8
COC(=O)Cc1c(C)c2ccc(OCC(=O)OC(C)(C)C)c(C)c2oc1=O,0.2,-14.2,9.6,-1.1,/,/
CC1(C)C(=O)C2(C(=O)Nc3ccccc3Br)CCC1C2 (configuration not stated),-0.1,2.9,-1.4,17.2*,-0.3,-11.5
O=C(NCc1nnc2n1CCN(C(=O)/C=C/c1ccccn1)CC2)c1cccc(F)c1,0.1,11.4,-9.9,2.4,/,/
COC(=O)C1=C(C)NC2=C(C(=O)CCC2)C1c1coc2ccc(Cl)cc2c1=O (configuration not stated),0.0,-1.5,0.2,-0.9,/,/
CC(C(=O)N1c2ccccc2C(C)(c2ccccc2)CC1(C)C)N1C(=O)c2ccccc2C1=O (configuration not stated),0.1,3.5,2.8,-0.9,/,/
COc1ccc(C(=O)Nc2ccc(C(=O)NCCc3ccccc3)cc2)cc1,0.1,9.5,-6.2,5.2*,0.1,-4.3
CC(=O)Nc1cnc2cnc(-c3ccc(C(C)C)cc3)cn12,-0.3,15.2,8.8,5.2*,-0.8,-3.9
O=C1NC(=O)N(CCC2=CCCCC2)C1=O,-0.1,-7.5,-0.7,10.4*,-0.3,-4.5
CCOc1ccc(C(=O)NC(=S)Nc2ccccc2C(=O)OC)cc1,0.0,6.5,-4.4,6.8*,0.9,-9.0
CCc1ccc(OCC(=O)Nc2cc(C)on2)cc1,0.3,4.1,-50.8,-0.9,/,/
Cc1ccc(Sc2cc(C(=O)NC3CC3)c3ccccc3n2)cc1,0.0,2.8,0.7,5.4*,-0.2,-5.3

# Compound activity (PubChem BioAssay)
